# High-throughput results (PubChem)
# Hits are enriched below; roughly 6.5% of the tested compounds scored in any of these assays.
# Vaccinia Venus: vaccinia inhibition (Venus reporter); actives 0.46% (n = 330,000); Potency, µM (top dose mostly 36.5 µM), for the others: at the highest dose activity change, negative = inhibition, hits mostly inhibitors; AID 720580; Vaccinia virus Venus reporter expression, fluorescence; calls by dose curve; tested in A549 cells; further: potency means the concentration at half of the fitted maximal effect; nearly all actives have a fitted effect of over 30% in size
# Marburg entry inh: Marburg virus entry inhibition. actives 1.8% (n = 300,000). Potency, µM (top dose mostly 37.8 µM), without a hit: at the top dose activity change, negative = inhibition, most hits filed as inhibitors. Marburg virus pseudotyped entry inhibition, cell reporter; calls by dose curve; tested in HEK293 cells; further: potency means the concentration at half of the fitted maximal effect
# HCMV inh: inhibitors of human cytomegalovirus | HFF cells, HCMV-luciferase reporter, 72 h; active compounds read low | activity change, negative = inhibition, % at 57.5 µM | actives 4.5% (n = 410,000) | AID 1259415; in the data active means activity change below about -60%; inconclusive means no clear call, values can overlap the other calls; inactive means above about -39%
#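 Luciferase read-out from HCMV-luciferase-infected HFFs (MOI 1 PFU/cell) 72 h post infection at 37C; compounds added after 16 h cell attachment; activity normalized between buffer-only basal and Salinomycin (10uM) inhibitor controls.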
# VACV mCherry inh: vaccinia inhibition (mCherry reporter) | Potency, µM (top dose mostly 36.5 µM), without a hit: at the highest dose activity change, negative = inhibition, hits mostly inhibitors | Vaccinia virus mCherry reporter infection, fluorescence | actives 0.63% (n = 310,000); calls by dose curve; tested in A549 cells; further: potency means the concentration at half of the fitted maximal effect; nearly all actives have a fitted effect of over 35% in size
# Lassa entry inh: inhibitors of Lassa virus binding or cell entry; Lassa virus pseudotype entry inhibition, cell reporter; Potency, µM (top dose mostly 37.9 µM), inactives show top-dose activity change, negative = inhibition, usual class: inhibitors; actives 1.2% (n = 300,000); AID 540256; calls by dose curve; tested in HEK293 cells; further: potency means the concentration at half of the fitted maximal effect; nearly all actives have a fitted effect of over 50% in size
# FMDV antiviral: antivirals against foot and mouth disease virus; actives 1.2% (n = 410,000); FMDV antiviral cell-based qHTS; Potency, µM (doses to about 57.9 µM), inactives show top-dose activity change, negative = inhibition, usual class: inhibitors; calls by dose curve; tested in HEK293T cells; further: read-out not given here; potency means the concentration at half of the fitted maximal effect; nearly all actives have a fitted effect of over 45% in size
# Numbers without * were called inactive; i = inactive; ? = inconclusive; . = not tested or not shown; [ ] = another dose, or the depositor's remark. On the % scale 0 is the no-effect control and ±100 the full control effect.
SMILES,Vaccinia Venus,Marburg entry inh,HCMV inh,VACV mCherry inh,Lassa entry inh,FMDV antiviral
COc1cccc(C2C(C(=O)Nc3ccccc3)=C(C)Nc3nc(-c4ccccc4)nn32)c1 (stereo not drawn),-1%,?,8,-7%,-11%[46.1 µM],-14%
CCCNC(=O)NCCC12CC3CC(CC(C3)C1)C2,-25%,0%[46.1 µM],-26,i,2.5µM*,20%
CCn1ncc([C@@H]2C[C@H]3CN(Cc4cccc(Cl)c4)C(=O)[C@]34CCCN24)c1C,2%,8%[46.1 µM],-4,-14%,-9%,-16%
CCc1nc2cc(C(=O)NC3CCOC(C)(C)C3)cc(NC(=O)c3ccccc3OC)c2n1C (stereo not drawn),-11%,.,.,-24%,.,1%
Cc1cc(C(=O)COc2cc(F)ccc2[N+](=O)[O-])c(C)n1CC1CCCO1 (stereo not drawn),.,.,-66*,.,.,-6%
O=C(CN1CCCCC1)Nc1cc(Cl)ccc1Cl,-3%,14%,-7,1%,6%,32%
C#CCOCCOCCOCCNc1nc(N2CCN(C(=O)CCCCCCCCCCNC(=O)[C@@H]([C@H](C)O)n3cc(C)nn3)CC2)nc(N2CCN(C(=O)CCCCCCCCCCNC(=O)[C@@H]([C@H](C)O)n3cc(C)nn3)CC2)n1,?,.,-74*,-7%,.,-9%
CCC(C)(C)n1nnnc1C(c1cc2cc(C)cc(C)c2[nH]c1=O)N1CCN(Cc2ccc3c(c2)OCO3)CC1 (stereo not drawn),-12%,12%,-60*,-10%,1%,5.6µM*
CC(=O)c1cccc(NC(=O)Cn2nc(C)n3cccc3c2=O)c1,1%,12%[46.1 µM],6,-9%,13%[46.1 µM],9%
Cc1ccccc1CCNC(=O)c1cc2cc(S(=O)(=O)N3CCCCC3)ccc2n1C,-25%,.,-3,-29%,-13%[46.1 µM],?
CCOC(=O)C1NC2CCC(OCC)CC2C1CCCN1C(=O)C2=C(CCCC2)C1=O (stereo not drawn),.,-4%,.,.,.,.
OC(CC#CCN1CCCC1)(c1ccccc1)c1ccccc1,-15%,10µM*,14,-14%,-28%,-10%
O=C(c1ccc(S(=O)(=O)N2CCCC2)cc1)N1CCCCC1,0%,8%,-15,-15%,7%,10%
CCOC(=O)Cn1c(=O)n(CC2CCCO2)c2nc(-c3ccc(CC)cc3)nc(C(N)=O)c21 (stereo not drawn),-22%,.,5,-28%,-19%[46.1 µM],?
COc1cc(-c2nc(-c3ccccc3)c(-c3cc([N+](=O)[O-])ccc3C)[nH]2)cc(OC)c1OC,?,?,-73*,.,?,-25%
O=C(NC1CC2CCCC(C1)N2C(=O)Nc1ccc(Cl)c(C(F)(F)F)c1)C1CC1 (stereo not drawn),.,-5%,-6,.,5%,?
Cn1c(=O)n(CCOc2ccccc2Cl)c2ccccc21,-22%,?,9,.,1%,32%
C[C@]12CC[C@H](O)C[C@H]1CC[C@@H]1[C@@H]2C[C@@H](O)[C@]2(C)[C@@H](C3=CC(=O)OC3)CC[C@]12O,1.1µM*,.,-100*,1.1µM*,.,?
Cc1cccc(-n2c(=O)c3ccccc3n(Cc3ccc(F)cc3)c2=O)c1,1%,3%[46.1 µM],?,-4%,-2%[46.1 µM],-14%
COc1ccc(S(=O)(=O)Nc2ccc3oc4c(c3c2)CCCC4)cc1,-19%,10µM*,9,?,?,25%
S=c1[nH]c(=S)c2[nH]cnc2[nH]1,-12%,.,.,-18%,.,.
CC1CCN(S(=O)(=O)c2ccc(Oc3ccc([N+](=O)[O-])cc3)cc2)CC1,?,-21%,-77*,?,?,?
OC(c1ccccc1)(c1nc(/C=C/c2ccccc2)cs1)C(F)(F)F (stereo not drawn),?,.,-61*,10%,.,14%
CSc1nc(C)cc(OCC(=O)N/N=C/c2ccccc2O)n1,?,2.8µM*,?,11µM*,?,?
O=C(CC1(O)C(=O)N(CCc2ccccc2)c2ccc(Br)cc21)c1ccccc1O (stereo not drawn),-21%,-27%[46.1 µM],-77*,-8%,?,6%
SMILES,Vaccinia Venus,Marburg entry inh,HCMV inh,VACV mCherry inh,Lassa entry inh,FMDV antiviral
O=C(Nc1ccccc1C(=O)O)c1ccc(NC(=O)C2CC2)cc1,1%,5µM*,0,-11%,?,?
COc1ccc(-c2nc(-c3ccccc3)nc3ccccc23)cc1,.,.,-9,.,.,.
Cc1ccccc1C(=O)Nc1ccccc1N1CCN(C(=O)c2ccccc2)CC1,-8%,?,-73*,-14%,?,-17%
COc1cccc(Nc2ncnc3ccc(Br)cc23)c1,?,.,?,-23%,.,0%
COc1cccc(NC(=O)c2cnn(-c3ccccc3)c2-n2cccc2)c1,-11%,.,-63*,-7%,8%[46.1 µM],-26%
CCOC(=O)Cc1ccc(NC(=O)c2ccc(C(C)(C)C)cc2)cc1,?,13µM*,-88*,?,13µM*,18µM*
